# Assay outcomes (PubChem)
# KDM5B inh = inhibitors of human KDM5B histone demethylase | Q9UGL1 | Potency, µM (titrated, usually from 57.7 µM), most hits filed as inhibitors | KDM5B demethylase, FDH-coupled NADH fluorescence (FDH is formaldehyde dehydrogenase) | 220,000 tested, 2.6% active; active = well fitted inhibition curve with a large enough effect; also: 0% is about no effect; nearly all actives have a fitted effect of over 70% in size
# Target sequence (Q9UGL1 whole entry, looked up): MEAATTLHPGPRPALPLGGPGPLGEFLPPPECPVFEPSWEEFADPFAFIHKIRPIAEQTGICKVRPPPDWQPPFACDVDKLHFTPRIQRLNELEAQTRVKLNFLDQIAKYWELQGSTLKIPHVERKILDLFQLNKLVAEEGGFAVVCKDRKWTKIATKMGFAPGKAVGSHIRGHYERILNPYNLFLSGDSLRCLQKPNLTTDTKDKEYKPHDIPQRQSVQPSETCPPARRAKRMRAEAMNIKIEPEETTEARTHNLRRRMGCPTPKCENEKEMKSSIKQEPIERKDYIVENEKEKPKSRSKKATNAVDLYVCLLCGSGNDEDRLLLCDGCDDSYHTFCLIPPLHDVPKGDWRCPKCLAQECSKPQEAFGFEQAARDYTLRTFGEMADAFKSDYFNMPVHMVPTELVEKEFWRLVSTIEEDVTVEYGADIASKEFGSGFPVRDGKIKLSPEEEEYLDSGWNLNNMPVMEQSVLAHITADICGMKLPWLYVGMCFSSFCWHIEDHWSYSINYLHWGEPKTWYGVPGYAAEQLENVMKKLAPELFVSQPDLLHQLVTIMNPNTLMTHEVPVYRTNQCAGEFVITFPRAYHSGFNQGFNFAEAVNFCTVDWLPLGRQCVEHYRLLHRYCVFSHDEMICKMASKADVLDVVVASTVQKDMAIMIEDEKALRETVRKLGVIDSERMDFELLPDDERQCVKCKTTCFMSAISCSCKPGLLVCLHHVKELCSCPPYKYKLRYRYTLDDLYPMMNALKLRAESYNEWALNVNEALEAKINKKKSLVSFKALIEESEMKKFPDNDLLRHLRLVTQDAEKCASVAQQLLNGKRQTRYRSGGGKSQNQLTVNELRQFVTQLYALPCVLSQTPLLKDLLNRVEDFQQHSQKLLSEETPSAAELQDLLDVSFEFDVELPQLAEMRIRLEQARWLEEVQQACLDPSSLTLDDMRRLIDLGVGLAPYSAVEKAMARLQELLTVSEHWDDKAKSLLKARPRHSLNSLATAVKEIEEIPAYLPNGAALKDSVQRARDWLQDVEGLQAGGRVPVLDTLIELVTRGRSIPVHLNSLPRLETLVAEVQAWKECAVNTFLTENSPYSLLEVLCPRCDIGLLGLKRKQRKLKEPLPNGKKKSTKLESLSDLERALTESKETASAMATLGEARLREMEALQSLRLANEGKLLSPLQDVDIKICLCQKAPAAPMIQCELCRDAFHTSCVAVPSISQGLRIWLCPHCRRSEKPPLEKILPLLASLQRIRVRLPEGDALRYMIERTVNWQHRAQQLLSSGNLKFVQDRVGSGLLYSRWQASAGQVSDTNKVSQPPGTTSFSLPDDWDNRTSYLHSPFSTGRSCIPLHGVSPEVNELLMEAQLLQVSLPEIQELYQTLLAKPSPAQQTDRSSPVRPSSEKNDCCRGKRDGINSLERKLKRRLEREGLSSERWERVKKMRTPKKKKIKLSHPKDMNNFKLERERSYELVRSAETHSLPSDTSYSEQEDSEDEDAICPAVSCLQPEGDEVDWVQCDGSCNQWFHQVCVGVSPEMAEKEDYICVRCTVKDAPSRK
#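 Inhibition is measured as reduced NADH fluorescence generation from FDH coupling to formaldehyde release. Truncated KDM5BΔAP at 200 nM final acts on H3K4me3 peptide (12.5 µM in substrate mix) in pH 7.5 HEPES buffer with Tween-20, 30 min, room temperature.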
# * = called active by the depositor; i = inactive. The full list was thinned out, with hits kept by preference. Potency is read from the fitted curve at half-maximal effect.
SMILES,KDM5B inh
CSc1nnc(C(C)(C)C)c(=O)n1/N=C/c1c(O)ccc2ccccc12,i
O=C(Nc1nccs1)c1occc1-c1ccccc1,i
CCn1nccc1C(=O)N1CCC2(CCCCO2)CC1,i
O=C(NCc1cccc(C(F)(F)F)c1)c1ccc2nccn2c1,35µM*
Cc1ccc(C(=O)N2CCC([C@@H]3CNC[C@H]3CO)CC2)c(C)c1,i
CC(=O)N1CCC2(CC1)CCN(c1ncccc1C#N)CC2CO (centres undefined),32µM*
CN1CCC(C(=O)N2CCCC3(Cc4ccccc4CN3C(=O)c3ccccc3)C2)CC1 (centres undefined),i
CN(C)C(=O)N1CCC2(CC1)CN(C(=O)CCC(=O)O)Cc1ccccc1O2,i
CC(C(=O)Nc1cccc(C#N)c1)n1nnc(-c2ccccc2Cl)n1 (centres undefined),i
Cc1ccc(NC(=O)C(C)Sc2nc(=O)cc(N)n2-c2cccc(C)c2)cc1 (centres undefined),i
CNC(=O)N1CCC(Oc2ccccc2-c2nc(C3CC3)no2)C1 (centres undefined),i
CN(C)C(=O)CN1CCCN(Cc2ncc(-c3ccccc3)o2)CC1,i
COc1cccc(N2CCN(c3nc(C(=O)NCc4cccnc4)cs3)CC2)c1,i
O=C(O)c1sc(C(=O)O)c(OCCO)c1OCCO,i
COc1ccccc1N1C(=O)c2ccc(C(=O)Nc3ccc(F)cc3)cc2C1=O,i
CC(=O)Nc1cccc(-c2ccc3c(n2)c(=O)ncn3Cc2ccccc2)c1,i
Cn1cnc2c(=O)oc3ccc(S(=O)(=O)N4CCN(c5ccccc5)CC4)cc3c21,i
CN(Cc1ccccc1F)C(=O)c1sccc1-c1ccccc1,i
CS(=O)(=O)c1ccc(CN2Cc3[nH]cnc3C[C@H]2C(=O)NCc2ccc(C(F)(F)F)cc2)cc1,i
CCOc1cc(=O)n2c(c1C(=O)NCc1ccc3c(c1)OCO3)CCCC2,i
Cc1ccccc1-c1nn2c(=O)cc(CN3CCN(C(=O)c4ccccc4Br)CC3)nc2s1,i
CNC(=O)[C@@H](Cc1ccccc1)N1CCC[C@H]1C(=O)NCc1ccccn1,28µM*
COc1ccccc1-c1nc(N2CCOCC2)cc2c1CN(Cc1cnn(C)c1)C2=O,35µM*
CCOc1cc(S(=O)(=O)N(CCO)CCO)ccc1Cl,i
O=C(NC1CCN(c2cc(-c3cccs3)[nH]n2)CC1)c1ccccc1,i
SMILES,KDM5B inh
CN1C(=O)c2cccn2CC1CNC(=O)c1ccco1 (centres undefined),i
O=C(O)c1ccc(CC2CCN(C(=O)c3cccc(Cn4cccn4)c3)C2)cc1 (centres undefined),i
CCNC(=O)Cc1ccc(N(Cc2ccccc2)C(=O)c2ccco2)cc1,i
COc1ccc(-c2ncc3c(n2)OCCN(Cc2ccccc2)C3=O)cc1,i
CC(=O)Nc1ccc(C2(C(=O)NCc3cccs3)CCC2)cc1,i
CN1c2cc(C(=O)N3CCOCC3)ccc2OCC1CC(=O)NC(CO)CO (centres undefined),i
COc1cccc(CNC(=O)Cn2c(N3CCOCC3)nc(C)cc2=O)c1,i
O=C(c1ccccc1Cl)N1CCN(c2nc3ncccc3o2)CC1,20µM*
Cc1[nH]c(SC(C)C(=O)Nc2ccc(S(=O)(=O)N3CCCC3)cc2)nc1Cc1ccccc1 (centres undefined),i
CC(=O)NCCC(=O)N1CCCC(c2[nH]ncc2-c2ccc(C)cc2)C1 (centres undefined),i
CC(=O)Nc1ccc(NC(=O)NC(C)C(C)C)cc1 (centres undefined),i
c1ccc(-c2ccnc3nc(C4CCC4)nn23)cc1,28µM*
CC(C)OCCCNC(=O)c1ccc(Cn2ccn3nc4c(c3c2=O)CCCC4)cc1,i
O=[n+]1cc(-c2cccc(C(F)(F)F)c2)n([O-])c2c1CCCC2,i
CN1CCN(c2cc(-c3ccc(F)cc3C(F)(F)F)nc(N)n2)CC1,i
Cc1nnn2c(C(=O)NCc3ccc(Cl)cc3)cccc12,35µM*
Cc1cc(C(=O)NCc2ccc(F)cc2)c2ccccc2n1,i
COc1ccc(C(=O)NC2CCN(CC(=O)NCc3cccc(OC)c3)CC2)cc1,i
Cc1cn2nc(C(=O)Nc3ccccc3C)cc2c(N2CCSCC2)n1,35µM*
O=C(Cc1c[nH]c2ncc(-c3ccccc3)cc12)N1CC[S+](=O)([O-])CC1,35µM*
O=C(Nc1ccc(Oc2cnccn2)cc1)c1cc(F)cc(F)c1,i
CSc1ccc(NC(=O)c2ccc3c(c2)CCC3)cc1,i
O=C(NCc1cc2n(n1)CCNC2)C1CCCN(c2ccccn2)C1 (centres undefined),32µM*
Cn1cc(C(=O)N2CC(Oc3ccc(-c4nc(-c5ccccc5)no4)cc3)C2)cn1,i
COc1ccc(C(=O)N[C@@H]2CN(c3ccncn3)C[C@H]2CN(C)C)cc1F,i
SMILES,KDM5B inh
COc1cc(CN2CCCC2c2cc(C(C)C)on2)cc(OC)c1OC (centres undefined),i
Cc1nc(CCNC(=O)CC2C(=O)NCCN2Cc2ccccc2F)sc1C (centres undefined),i
Cn1c(CNC(=O)C2(Cc3ccccc3)CCCCC(=O)N2)nc2ccccc21 (centres undefined),18µM*
CCN(CC)c1ccc(C(=O)NCc2nnc3c(-c4nc(C(C)C)no4)cccn23)cc1,i
CC1CCC(C(=O)Nc2ccc(-c3nnc4n3CCCC4)cc2)CC1 (centres undefined),i
COc1ccc(CN2C(=O)CO[C@H]3CN(c4nccc(C)n4)C[C@H]32)cc1,35µM*
CCOC(=O)c1oc2ccccc2c1NC(=O)c1ccco1,i
C1CCC2(CC1)C(OCC1CC1)CN2C1CCNCC1 (centres undefined),i
O=C(NCCCc1ccccc1)c1n[nH]c2c1CN(C(=O)c1ccccc1Cl)CC2,i
O=C(NCCNC(=O)c1cc2ccccc2[nH]1)C(=O)NC1CCCC1,i
Cc1noc(-c2ccn3c(CNC(=O)COc4ccccc4)nnc3c2)n1,13µM*
CCN1C(=O)Cc2cc(C(=O)Nc3ccccc3)ccc21,i
CC(C(=O)NCc1nnc2ccc(-c3ccccc3)nn12)c1ccccc1 (centres undefined),28µM*
O=C(Cn1ccn2nc(-c3ccc(F)cc3)c(CO)c2c1=O)NCc1ccc(Cl)cc1,i
CCn1ccnc1CNC(=O)c1cc(OC)ccc1OC1CCN(C(=O)C2CC2)CC1,28µM*
COc1cc(N2C[C@H]3OC(=O)N(Cc4ccccc4OC)[C@H]3C2)ncn1,i
COc1ccc(Cl)cc1NC(=O)N(C)CC1CCOCC1,i
Cn1c2ccccc2c2cnn(CC(=O)N3CCN(c4cccc(C(F)(F)F)c4)CC3)c(=O)c21,i
c1ccc(CC2CCN(Cc3nnc4cc(-c5nc(-c6ccccc6)no5)ccn34)CC2)cc1,i
CCSCCNC(=O)c1c(C)noc1-c1ccc(C(C)(C)C)cc1,i
COc1ccc(NC(=O)Nc2nnc(N3CCCCCC3)s2)cc1,i
COc1cccc(C2CC(=O)Nc3ccsc32)c1OC (centres undefined),i
O=C(NCc1nnc2cc(-c3nc(C4CC4)no3)ccn12)c1ccc(F)cc1,i
CC(=O)NCCC1CCN(C(=O)Nc2ccc(C)c(F)c2)CC1,i
O=C(O)/C=C/c1c(Cl)cccc1Cl,i
CC(=O)N1CCC(Cc2noc(-c3ccccc3)n2)C1 (centres undefined),i
CC1CCC(NC(=O)c2ccc(C(N)=O)cc2)CC1 (centres undefined),i
